From PubChem BioAssay (Tox21) come the findings set out here.

SMILES strings stand for the structures. Inconclusive results are not listed. Values without a mark were called inactive. The source made the active and inactive calls. Calls follow the shape of the dose curve; as a rule, active = well fitted cell-killing curve with a large enough effect in the repeat runs; inconclusive = weak or mixed curves, or effect the other way; inactive = flat fitted curve, though single readings scatter.
% is scaled to controls: 0 for no effect and ±100 for the full control effect.

The experiment can be described thus: qHTS RealTime-Glo MT Cell Viability Assay in HEK293 cells - 0 hour (AID 1224880). Also: top concentration of the series differs between compounds; nearly all actives have a fitted effect of over 45% in size. The following applies: RealTime-Glo luminescence; series mostly up to 76.8 µM. The text has this: U.S. Tox21 Program National Center for Advancing Translational Sciences [NCATS] NIH Chemical Genomics Center [NCGC] U.S. Environmental Protection Agency [EPA] National Institutes of Environmental Health Sciences [NIEHS] National Toxicology Program [NTP] U.S. Food and Drug Administration [FDA] Tox21 Assay Overview: Measure of cell viability is critical in the cell-base assay. Analysis of cell viability is necessary for the characterization of cell responses to cytotoxic drugs and environmental stress. A RealTime-Glo MT Cell Viability Assay to monitor cell viability in real time of continues cell culture during 40 hours of compound treatment was used to screen Tox21 10K library compounds in Hek293 cells. The RealTime-Glo MT Cell Viability Assay is a nonlytic, homogeneous, bioluminescent method to measure cell viability in real time using a simple, plate-based method. The assay involves adding NanoLuc luciferase and a cell-permeant prosubstrate to cells in culture. Viable cells reduce the proprietary prosubstrate to generate a substrate for NanoLuc luciferase. This substrate diffuses from cells into the surrounding culture medium, where it is rapidly used by the NanoLuc Enzyme to produce a luminescent signal. The signal correlates with the number of viable cells, making the assay well suited for cytotoxicity studies.
Tox21 Assay Protocol Summary: The mixture of Hek293 cell suspension and reagents were dispensed at 600cells/6 ul/well in 1536-well tissue culture treated black solid bottom plates using a Multidrop dispenser. After the assay plates were incubated at a 37 C/5% CO2 incubator for 5 hours, 23 nL of compounds dissolved in DMSO, positive and negative controls was transferred to the assay plate by a pintool work station. The plates were incubated at 37 C for 40 hours. The luminescence intensity were measured at 0h, 8h, 16h, 24h, 32h and 40h time points using ViewLux plate reader during compound treatment.
For `CCC1COC(=O)O1` (stereo not given), the compound was classed as inactive.

On to `C=C(C)C(=O)OC`, for which the compound was classed as inactive. As for `C1=CCC(c2ccccc2)CC1` (stereo not given), the compound was classed as inactive. As to `CC(=O)OC[C@H]1O[C@@H](OC(C)=O)[C@H](OC(C)=O)[C@@H]1OC(C)=O`, the compound was classed as inactive. Consider `CC(Cl)COP(=O)(OCC(C)Cl)OCC(C)Cl` (stereo not given), for which the result was inactive. For `CCCCCCCCCCCCCCCC(=O)NCCO`, the compound was classed as inactive. `Cc1cccc(C(=O)O)c1[N+](=O)[O-]`: the compound was classed as inactive. `FC(F)(F)/C(=N\OCC1OCCO1)c1ccc(Cl)cc1`: the compound was called inactive. For `CC(=O)OC(C(=O)c1ccccc1)c1ccccc1` (stereo not given), the compound was called inactive. Turning to `CC1CCC(C(C)(C)S)C(=O)C1` (stereo not given), the compound was called inactive. Regarding `CC1=CC[C@H](CC=O)C1(C)C`, the outcome was inactive.

Consider `OC(CCN1CCCCC1)(c1ccccc1)c1ccccc1`, for which the outcome was inactive. Consider `COC(OC)C(C)c1ccccc1` (stereo not given), for which the call was inactive.

Regarding `NC(=O)NC(=O)Cc1ccccc1`, the outcome was inactive. `CCOC(=O)OCC/C(SC(=O)OCC)=C(\C)N(C=O)Cc1cnc(C)nc1N`: the compound was called inactive. Same read-out and setting: as for `O=C(O)c1ccccc1C(=O)OCc1ccccc1`, the entry is “inactive”; as for `CCC(CO)CO`, “inactive”; as for `O=C1c2ccccc2-c2ccccc21`, “inactive”. On the same count and under the same terms, then `Nc1ccc(S(=O)(=O)Nc2ccccn2)cc1`, with “inactive”. As for `CC(=O)N1CCN(c2ccc(O)cc2)CC1`, the result was inactive. Take `Cc1ccccc1OCC1CO1` (stereo not given): the call was inactive. Regarding `Cc1ncc([N+](=O)[O-])n1CC(O)CCl` (stereo not given), the call was inactive. With `O=C(O)/C=C/c1ccccc1`, the compound was called inactive. Regarding `Cc1oc(=O)oc1CN1CCN(c2cc3c(cc2F)c(=O)c(C(=O)O)c2n3C(C)S2)CC1` (stereo not given), the outcome was inactive. Regarding `C=CCOCC(CO)(COCC=C)COCC=C`, the compound was classed as inactive. Regarding `CC(=O)OC(C)(C)Cc1ccccc1`, the compound was called inactive. In the case of `CCCCCCCC/C=C\CCCCCCCC(=O)OC[C@@H](O)[C@H]1OC[C@H](O)[C@H]1O`, the outcome was inactive. Take `O=C(O)c1c(Cl)ccc(Cl)c1Cl`: the compound was classed as inactive. Regarding `Cc1ccc(S(=O)(=O)NC(=O)NC2CCCCCCC2)cc1`, the compound was called inactive. As for `O=C(/C=C/c1ccccc1)NCCO`, the compound was called inactive.

As for `CCC(=O)OCCC(C)CCC=C(C)C` (stereo not given), the compound was classed as inactive. `C=C(C)[C@@H]1CC[C@@H](C)C[C@@H]1O`: the outcome was inactive.

Turning to `CCCCC(CC)COC(=O)c1ccccc1` (stereo not given), the compound was called inactive. For the compound `CC(C)COC(=O)CC(C(=O)OCC(C)C)S(=O)(=O)O` (stereo not given), the compound was called inactive. With `CC(=O)OCC(=O)[C@@]1(O)[C@H](OC(C)=O)C[C@H]2[C@@H]3CCC4=CC(=O)C=C[C@]4(C)[C@@]3(F)[C@@H](O)C[C@@]21C`, the result was inactive. The same measure, in the same setting: then `CCCCOC(=O)[C@@H](C)Oc1ccc(Oc2ccc(C(F)(F)F)cn2)cc1`, with “inactive”; and `CCCCCN(CCCOC)C(=O)C(CCC(=O)O)NC(=O)c1ccc(Cl)c(Cl)c1` (stereo not given), with “inactive”.

Regarding `C=CCCCCCCCCCCC`, the activity change, negative = cytotoxicity is 4.11% [at 6.97 µM]. Regarding `CCCCCCCCCCCCCC(=O)OC`, the outcome was inactive. In the case of `O=C(Oc1ccccc1C(=O)O)c1ccccc1O`, the compound was called inactive.
